VDR inh = blocks the human vitamin D receptor | P11473 | VDR-SRC2-3 peptide fluorescence polarization, 2 h | Potency, µM, for inactives: max response, negative = inhibition, most hits filed as inhibitors | actives 0.93% (n = 400,000); note: potency is the fitted concentration of half-maximal effect; % is set by controls: 0 for no effect and ±100 for the full control effect
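Reagent solutions, kept cold and dark, are dispensed first; compounds are then pinned in at 23 nl, plates briefly spun, and incubated 2 h at ambient temperature. Inhibition of VDR–SRC2-3 peptide binding is read by fluorescence polarization.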
PI5P4K alpha inh = blocks human PI5P4K alpha kinase activity. actives 1.2% (n = 330,000). max response, %. PI5P4Kalpha enzyme, ADP-Glo luminescence, 60 min; stronger effect = lower value. AID 652105; active = max response of -50% or lower; inconclusive = between -30% and -50%; inactive = -30% or higher; note: value at the top dose of about 77 µM; % is set by controls: 0 for no effect and ±100 for the full control effect
Target sequence (P48426 whole entry, looked up): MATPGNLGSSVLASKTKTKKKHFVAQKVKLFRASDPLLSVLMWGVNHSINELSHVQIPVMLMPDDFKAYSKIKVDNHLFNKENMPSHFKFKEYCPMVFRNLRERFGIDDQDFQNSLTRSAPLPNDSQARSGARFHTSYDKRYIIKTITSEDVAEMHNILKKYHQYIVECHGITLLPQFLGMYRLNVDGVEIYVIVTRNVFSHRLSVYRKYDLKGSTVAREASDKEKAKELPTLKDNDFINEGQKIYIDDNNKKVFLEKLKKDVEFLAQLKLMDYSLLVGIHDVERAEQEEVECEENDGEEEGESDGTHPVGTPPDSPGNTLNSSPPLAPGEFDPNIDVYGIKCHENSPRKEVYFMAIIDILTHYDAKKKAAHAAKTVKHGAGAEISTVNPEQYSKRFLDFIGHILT
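Single end-point luminescence (ADP-Glo) quantified ADP from PI5P4Kalpha turnover; ATP 5 microM final, 1 h at RT, 0.1% CHAPS and 0.28 mM EGTA in HEPES pH 7.4.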
WRN helicase inh = WRN helicase (human) inhibition; Q14191; WRN helicase unwinding, fluorescent forked duplex, kinetic; Potency, µM (top dose mostly 114 µM), inactives show at the highest dose activity change, negative = inhibition, most hits filed as inhibitors; actives 0.46% (n = 360,000); AID 651768; note: potency is the fitted concentration of half-maximal effect; % is set by controls: 0 for no effect and ±100 for the full control effect; nearly all actives have a fitted effect of over 55% in size
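WRN at 20 nM final was preincubated with compound for 15 min at room temperature; reaction started with 100 nM forked duplex oligonucleotide carrying fluorophore and quencher plus 2 mM ATP (final). Unwinding followed kinetically by red fluorescence (ex 525/em 598 nm).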
TCR activator = activates T cell receptor signaling. primary human leukocytes, anti-CD3, IL-2 HTRF, 48 h. Potency, µM (series often up to 9.22 µM), inactives show top-dose activation of IL-2 secretion, usual class: activators. 330,000 tested, under 10 active; note: % of control where 0% means no effect
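TCR engagement came from a-CD3 beads alone, with compounds added to primary human leukocytes for 48 hr. Secreted IL-2 bridged europium cryptate- and d2-labelled anti-IL-2 antibodies, giving FRET emission at 665nm after 320nm excitation.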
PLK1 PBD inh = blocks phosphopeptide binding to human PLK1 polo-box domain. Potency, µM, without a hit: max response, negative = inhibition, usual class: inhibitors. P53350. actives 2.8% (n = 360,000). Plk1 PBD binding of FITC phosphopeptide, fluorescence polarization. AID 720504; note: potency is the fitted concentration of half-maximal effect; series mostly up to about 57 µM; % is set by controls: 0 for no effect and ±100 for the full control effect; nearly all actives have a fitted effect of over 65% in size
FEN1 inh = inhibitors of human flap endonuclease 1 | Potency, µM (highest dose often 114 µM), for the others: at the top dose activity change, negative = inhibition, hits mostly inhibitors | Recombinant FEN1 flap cleavage, fluorescence, 15 min | P39748 | actives 0.35% (n = 390,000); note: potency is the fitted concentration of half-maximal effect; % is set by controls: 0 for no effect and ±100 for the full control effect; nearly all actives have a fitted effect of over 65% in size
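With each library titrated from low to high concentration, compounds met 10 nM FEN1 for 15 min at room temperature before 50 nM substrate was added; readings at 0 and 15 min fed four-parameter Hill curve fits.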
An asterisk follows results filed as active; ? = inconclusive; nt = not tested or not shown; [ ] = another dose, or the depositor's remark. Most compounds without a hit are left out; they make up all but 3.7% or so of the library. Unless noted, calls come from the whole dose curve; as a rule, active = well fitted curve in the direction sought with a large enough effect; inconclusive = small, poorly fitted or top-dose-only effect, or another doubt; inactive = no such curve, though single readings can be large; an effect the other way counts as inactive or inconclusive.

SMILES | VDR inh | PI5P4K alpha inh | WRN helicase inh | TCR activator | PLK1 PBD inh | FEN1 inh
CCOC(=O)/C=C1\CN(Cc2ccc(OC)cc2)S(=O)(=O)c2ccc(C(F)(F)F)cc21 | nt | nt | nt | nt | nt | -28%
CCCCc1c(-c2ccccc2)ncn1CCc1ccccc1OC | nt | 2 | -2% | nt | 3% | nt
Cc1ccc(-c2nc(-c3cc4cccc(OCc5ccccc5F)c4oc3=O)no2)cc1 | 12% | nt | nt | nt | nt | -5%
C[C@H](NC(=O)OC(C)(C)C)c1nnc(SCc2c(F)cccc2Cl)o1 | 89µM* | nt | nt | nt | nt | 10%
Cc1c2c(c(O)c3c(O)cccc13)C(=O)O[C@H]2C1C(N(C)C)C(O)=C(C(N)=O)C(=O)[C@H]1O (stereo partly specified) | 16µM* | nt | nt | nt | nt | nt
O=[N+]([O-])c1ccc(/C=N/NC(=S)Nc2ccccc2F)o1 | -14% | -61* | -15% | -10%[46.1 µM] | ? | -3%
CCN(CC)S(=O)(=O)c1ccc(N2CCOCC2)c(NC(=O)c2c3c(nc4ccccc24)CCC3)c1 | -4% | -59* | -26% | 3% | -18% | -6%
COc1ccc(-n2c(SCC(=O)Nc3cc(C(=O)O)ccc3C)nc3ccccc3c2=O)cc1Cl | 6% | -64* | -14% | 1% | -6% | 13%
C(=C\c1cccs1)/c1ccccn1 | nt | nt | nt | nt | nt | 14%
O=c1c(-c2ccccc2)coc2cc(O)cc(O)c12 | 28µM* | nt | nt | nt | nt | nt
Nc1nc2cc(S(=O)(=O)N3CCOCC3)ccc2o1 | 40µM* | -29 | -26% | 1% | 5.3µM* | -7%
S=c1[nH]nc(-c2ccncc2)n1/N=C/c1cn(-c2ccccc2)nc1-c1ccccc1 | 7% | -58* | -3% | 1% | -8% | 13%
CCOc1ccccc1CNC(=O)c1cnc2sc(N3CCCCCC3)nn2c1=O | 6% | nt | nt | nt | nt | -13%
CN1CCc2c(sc3c2C(=O)NC(c2ccc(C(C)(C)C)cc2)N3)C1 (stereo unspecified) | -27% | nt | nt | nt | nt | -8%
CCc1ccc(NC(=O)CN(c2ccc(Cl)cc2)S(=O)(=O)c2ccsc2C(=O)OC)cc1 | 2% | nt | nt | nt | nt | -6%
COc1ccc(NC(=O)CSc2nc(-c3ccccc3)[nH]c2-c2ccccc2)cc1OC | 11% | nt | nt | nt | nt | -14%
COc1ccc(/C=C/c2cnc3ccccc3n2)cc1OC | nt | nt | nt | nt | nt | -20%
C/C(=C(/CCO)SSCC1CCCO1)N(C=O)Cc1cnc(C)nc1N (stereo unspecified) | 56µM* | 3 | 1% | -9% | 2% | -12%
COC(=O)C1CCN(C2=C(NS(=O)(=O)c3ccc(Cl)cc3)C(=O)c3ccccc3C2=O)CC1 | -20% | 1 | -5% | 8% | 21µM* | -20%
COc1ccccc1NC(C)C(=O)c1c[nH]c2ccccc12 (stereo unspecified) | nt | nt | nt | nt | nt | 5%
O=c1nc(SCc2c(F)cccc2Cl)nc(-c2ccccc2)[nH]1 | -4% | -5 | 5% | -2% | 27µM* | -4%
O=S(=O)(CCN(CCS(=O)(=O)C(F)(F)F)CC1CCCO1)C(F)(F)F (stereo unspecified) | ? | nt | -20% | 2% | 27µM* | -17%
CC1=CC2=NC(=O)CC(C)(C(=O)N(CC(=O)NC3CCCC3)c3ccccc3C)N2C=C1 (stereo unspecified) | -20% | -5 | 9% | 7% | 30µM* | 0%
Cc1csc2nc(-c3ccc(NS(=O)(=O)c4cccc(F)c4)cc3)cn12 | -2% | nt | nt | nt | nt | -20%
COc1cccc(-n2c(N)c(-c3nc4ccccc4[nH]3)sc2=S)c1 | 4% | -5 | -3% | 2% | 27µM* | -5%
SMILES | VDR inh | PI5P4K alpha inh | WRN helicase inh | TCR activator | PLK1 PBD inh | FEN1 inh
O=c1c2c(O)cc(O)cc2oc2c(O)ccc(O[C@H]3O[C@@H](CO)[C@H](O)[C@@H](O)[C@@H]3O)c12 | -14% | -56* | -17% | -3% | -10% | -14%
Cn1c(=O)c(NCCc2ccccc2)c2c3c(cccc31)C(=O)c1ccccc1-2 | ? | 2 | 40µM* | -7% | 3.8µM* | 56µM*
COc1ccc(SN=C2C(C)=CC(=O)C=C2C)cc1 | 10% | -9 | -17% | 1% | -21% | -13%
COC(=O)N1CCN(/[N+]([O-])=N/Oc2ccc([N+](=O)[O-])cc2[N+](=O)[O-])CC1 | ? | nt | nt | nt | nt | 5%
C=CCOc1ccc(C=NNc2ccc(S(=O)(=O)Nc3ccccc3C(=O)O)cc2[N+](=O)[O-])cc1OC | ? | -83* | 50µM* | 1% | ? | ?
Cc1ccc(-c2nn(-c3ccccc3)cc2C2CC(c3cccs3)=NN2C(=O)CCCC(=O)O)cc1 (stereo unspecified) | ? | nt | ? | 0% | -18% | 50µM*
O=C(Nc1ccccc1F)C1CCCN(S(=O)(=O)c2ccccc2)C1 (stereo unspecified) | ? | ? | 79µM* | -1% | 3.4µM* | -9%
C#CCOc1c(Br)cc(/C=C2/C(=O)ON=C2C)cc1OCC | ? | 0 | 6% | -42% | 4.2µM* | 2%
Cc1ccccc1CN1C(=O)C(C)S/C1=N/N=C/c1ccco1 (stereo unspecified) | 8% | -2 | -7% | -2% | -5% | -12%
Cc1cc(C)cc(-n2c(C)nc3cc(C(=O)NCc4ccc(F)cc4)ccc32)c1 | 7% | nt | nt | nt | nt | -3%
NCCCC[C@H](NC(=O)[C@H](CCCN=C(N)N)NC(=O)[C@H](CO)NC(=O)[C@H](CCCN=C(N)N)NC(=O)[C@@H](N)Cc1ccc(O)cc1)C(=O)N[C@@H](Cc1ccc(O)cc1)C(=O)N[C@@H](CO)C(=O)N[C@@H](CO)C(=O)N[C@@H](Cc1c[nH]c2ccccc12)C(=O)N[C@@H](Cc1ccc(O)cc1)C(=O)O | 2% | nt | nt | nt | nt | nt
COc1cccc(CN2CC34CCC(CC3S2(=O)=O)O4)c1 (stereo unspecified) | -1% | nt | nt | nt | nt | -9%
CCN(c1ccc(Cl)cc1)S(=O)(=O)c1nnc(NC(=O)C2CCCCC2)s1 | 3% | nt | nt | nt | nt | -1%
COC1(NC(=O)c2ccccc2)C(C)=CC(=O)C=C1C | 3% | 2 | 0% | -2% | -27% | 0%
CC(=O)CCOC1CCCCO1 (stereo unspecified) | -3% | nt | nt | nt | nt | nt
COc1cc(OC)c(C(=O)C=Cc2ccc(OC)c(OC)c2)c(OC)c1 | 27% | 0 | -10% | 2% | -16% | 0%
Cc1ccc(S(=O)(=O)N(C)C)cc1NC(=O)c1cc(-c2ccco2)nc2ccccc12 | -20% | -56* | ? | -2% | -14% | 10%
O=C(OCC1OC(OC(=O)c2cc(O)c(O)c(OC(=O)c3cc(O)c(O)c(O)c3)c2)[C@@H](OC(=O)c2cc(O)c(O)c(OC(=O)c3cc(O)c(O)c(O)c3)c2)C(OC(=O)c2cc(O)c(O)c(OC(=O)c3cc(O)c(O)c(O)c3)c2)C1OC(=O)c1cc(O)c(O)c(OC(=O)c2cc(O)c(O)c(O)c2)c1)c1cc(O)c(O)c(OC(=O)c2cc(O)c(O)c(O)c2)c1 (stereo partly specified) | 13µM* | nt | nt | nt | nt | nt
CC1(C)Cc2c(cnn2-c2ccc(F)cc2)C(NC(=O)CCN2CCCC2=O)C1 (stereo unspecified) | ? | ? | -2%[11.6 µM] | 0% | 3.4µM* | ?
CC(=O)Nc1ccc2nc3c(=O)n(C)c(=O)n(C)c3nc2c1 | -7% | ? | 10µM* | 7% | ? | ?
O=C(O)c1csc(-c2ccccc2)n1 | 3% | 3 | -3% | 3% | -1% | 20%
CC(C)(C)c1cc(CN(CCO)CCO)cc(C(C)(C)C)c1O | ? | nt | -27% | -4% | 2.1µM* | -14%
CC(C)C(=O)NC(Nc1cccc([N+](=O)[O-])c1)C(Cl)(Cl)Cl (stereo unspecified) | 2% | 1 | -10% | 12% | -1% | 16%
CN1CCN([C@@H](c2ccccc2)c2ccc(Cl)cc2)CC1 | -7% | nt | nt | nt | nt | nt
CCn1nc(C(=O)OCC(=O)NC(C)C)c2ccccc2c1=O | ? | -22 | 5% | -4% | 19µM* | 3%
